A selection: hits, their analogues and other compounds. The true share with any hit is near 1.6%.
Ub-GFP proteasome – inhibits proteasome, raising ubiquitin-GFP reporter fluorescence | Potency, µM (highest dose often 45.9 µM), without a hit: at the top dose activation (GFP accumulation), hits mostly activators | 67,000 tested, under 10 active | Ubiquitin-GFP reporter cells, proteasome inhibition, GFP fluorescence; response scale: untreated = 0%, 10 µM MG-132 = 100% | AID 526; active = well fitted activation curve with a large enough effect, not every such curve was filed as active; inconclusive = small, poorly fitted or top-dose-only effect, or another doubt; inactive = no such curve, though single readings can be large or run the other way; also: potency is read from the fitted curve at half-maximal effect
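U2OS cells expressing ubiquitin(G76V)-GFP, seeded overnight in 0.5% FBS medium, then treated 4 hr at 37 C across 46 uM to 2.9 nM. GFP-positive cells counted by laser cytometry (488 ex/515 em); %activity scaled between basal and 10 uM MG-132.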
p53ts 32C kill – p53ts cell cytotoxicity, permissive temperature; 130,000 compounds, 0.93% hits; Potency, µM (top dose mostly 46.1 µM), for inactives: top-dose activity change, negative = cytotoxicity, actives largely listed as cytotoxic; AID 924; H1299-p53A138V at 32C, ATP luminescence viability, 24 h;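 also: potency is read from the fitted curve at half-maximal effect; 0% = DMSO and -100% = full killing by reference compound; nearly all actives have a fitted effect of over 55% in size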
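H1299-p53 A138V cells (temperature-sensitive p53) exposed 24 h to up to 46 uM compound at 32C, where p53 is wild-type in conformation. Viability read as ATP luminescence and normalised to DMSO and 100 uM tamoxifen. AC50 fitted with the Hill equation.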
HBB splice mod – hemoglobin beta splicing modulation. 65,000 compounds, 0.06% hits. Potency, µM (titrated, usually from 46.1 µM), for inactives: at the top dose activation, most hits filed as activators. HBB splicing reporter cell assay, activation; EGFP reporter with mutant IVS2-654 intron; response scale: normalised to 500 nM splice-correcting PNA; also: potency is read from the fitted curve at half-maximal effect; 0% is about no effect
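Compounds were applied for 2 days to HeLa EGFP-654 cells, 500/well in Optimem with 2% FCS. The reporter's EGFP is disrupted by mis-splicing of beta-globin intron IVS2-654. Readout: summed well GFP fluorescence from 488 nm laser scanning; reference was 500 nM antisense […] 654 PNA.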
p53ts 39C kill – kills p53ts cells at the nonpermissive temperature; Potency, µM (highest dose often 46.1 µM), without a hit: at the highest dose activity change, negative = cell killing, hits mostly cytotoxic; 130,000 compounds, 1.5% hits; H1299-p53A138V viability at 39C, ATP luminescence, 24 h; also: potency is read from the fitted curve at half-maximal effect; % is scaled to controls: 0 for no effect and ±100 for the full control effect; nearly all actives have a fitted effect of over 55% in size
Epigenetic mod – derepresses silenced GFP locus in mouse C127i cells; mouse C127i GFP locus derepression, cytometry, 30 h; Potency, µM (highest dose often 46.1 µM), inactives show at the highest dose GFP derepression (activation); 68,000 compounds, 0.09% hits; AID 597; also: % of control where 0% means no effect
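Derepression screen: silenced CMV-GFP reporter in murine C127i cells, 30 h compound incubation at 37 C, washed cells imaged by laser-scanning cytometer to enumerate GFP-expressing objects of 20 to 120 um.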
Peg3 imprint – genomic imprint erasure induction; 110,000 compounds, 0.02% hits; mouse ES Peg3-LacZ reporter, beta-gal luminescence, 40 h; Potency, µM (highest dose often 60.7 µM), for inactives: top-dose activity change, positive = activation, actives largely listed as activators; also: potency is read from the fitted curve at half-maximal effect
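Readout: BetaGlo luminescence (5 min, room temp) for LacZ from the normally silent maternal Peg3 allele in female Peg3LacZ-Neo ES cells. Cells 300/well, 40 h, 37C, 5% CO2. Data normalized per plate to negative controls.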
Active calls of the source: *; [ ] = remark or other dose. Unless noted, calls follow the shape of the dose curve; as a rule, active = well fitted curve in the direction sought with a large enough effect; inconclusive = small, poorly fitted or top-dose-only effect, or another doubt; inactive = no such curve, though single readings can be large; an effect the other way counts as inactive or inconclusive.

Screening COc1ccc(NC(=O)CCS(=O)(=O)c2nc(-c3cccs3)cc(C(F)(F)F)n2)cc1OC returned p53ts 32C kill inconclusive, p53ts 39C kill 4µM* and Peg3 imprint -10%[10.9 µM].
O=C(Nc1ccc2c(c1)OCO2)c1noc2c1CCCCC2 was read as Ub-GFP proteasome -3%, p53ts 32C kill 16µM*, HBB splice mod 0%, p53ts 39C kill 16µM*, Epigenetic mod 0% and Peg3 imprint -75%.
For COc1ccc(CC2CCOC2=O)cc1 (stereo not given) the results were Ub-GFP proteasome 1%, p53ts 32C kill 9%, HBB splice mod 1%[9.22 µM], p53ts 39C kill 0%, Epigenetic mod -2% and Peg3 imprint 3%.
Screening Cc1ccccc1-c1nnc2c3ccccc3c(C)nn12 returned p53ts 32C kill 10% and p53ts 39C kill 18%.
For CCN1C(=O)c2cccc3c(NC(=O)c4ccc5c(c4)OCCO5)ccc1c23 the results were Ub-GFP proteasome 15%, p53ts 32C kill 3%, HBB splice mod 0%, p53ts 39C kill -3%, Epigenetic mod 13µM* and Peg3 imprint -11%.
Screening COc1cc(SC)ccc1C(=O)Nc1ccc2c(c1)OCCO2 returned Ub-GFP proteasome 6%, p53ts 32C kill 10µM*, HBB splice mod -1%, p53ts 39C kill 13µM*, Epigenetic mod 2% and Peg3 imprint -74%.
For COc1cccc(C2=NOC(C(=O)N3CCN(Cc4ccccc4)CC3)C2)c1OC (stereo not given) the results were Ub-GFP proteasome -10%, p53ts 32C kill -4%, HBB splice mod -5%, p53ts 39C kill 5%, Epigenetic mod 6% and Peg3 imprint -17%.
`CCN(CC)S(=O)(=O)c1cccc(C(=O)Nc2nc3cc4c(cc3s2)OCCO4)c1` gave Ub-GFP proteasome -14%, p53ts 32C kill 5%, HBB splice mod -3%, p53ts 39C kill -3%, Epigenetic mod 2% and Peg3 imprint -24%.
`CCOC(=O)c1cc(-c2ccccc2)n(CC(=O)Nc2cc(Cl)c(OC)cc2OC)c1C` gave p53ts 32C kill 0%, p53ts 39C kill 20µM* and Peg3 imprint -10%[10.9 µM].
`Clc1ccccc1-c1ccc2ncnc(N3CCNCC3)c2c1` gave Ub-GFP proteasome -5%, p53ts 32C kill 28%, HBB splice mod 1%, p53ts 39C kill 5%, Epigenetic mod -3%[9.22 µM] and Peg3 imprint 10µM*.
`OCC1OC(Oc2cccc3cccnc23)C(O)C(O)C1O` (stereo not given) gave p53ts 32C kill 3%, p53ts 39C kill 5% and Peg3 imprint -6%.
Screening Cc1cc(NC(=O)c2cnc3c(-c4ccccc4)c(C)nn3c2C)ccc1Br returned p53ts 32C kill 4%, p53ts 39C kill -5% and Peg3 imprint 25%[10.9 µM].
`Cn1nc(CC(=O)NCCN2C(=O)CSC2=O)c2ccccc2c1=O` gave Ub-GFP proteasome -1%, p53ts 32C kill 0%, HBB splice mod -1%, p53ts 39C kill 11%, Epigenetic mod 6% and Peg3 imprint 16%.
For CCSc1nc2ccccc2c(OCc2cc(C(=O)OC)ccc2OC)c1C(=O)OC the results were p53ts 32C kill 28%, p53ts 39C kill 1% and Peg3 imprint -10%[10.9 µM].
COc1ccc(/C=C/C(=O)Nc2sc(C)c(C)c2C(=O)O)cc1 was read as p53ts 32C kill 2.5µM*, p53ts 39C kill 13% and Peg3 imprint -12%[10.9 µM].
For CCOc1ccc(OCc2cccc(C(=O)O)c2)cc1 the results were Ub-GFP proteasome 0%, p53ts 32C kill 2.5µM*, HBB splice mod -1%, p53ts 39C kill 2µM*, Epigenetic mod 0% and Peg3 imprint -95%.
Cc1ccc2cc(/C=N/Nc3nc4ccccc4[nH]3)c(Cl)nc2c1 was read as p53ts 39C kill 3.5µM*.
`Fc1cccc2sc(Nc3nnc(-c4ccccc4)o3)nc12` gave Ub-GFP proteasome -1%, p53ts 32C kill 16µM*, HBB splice mod -1%, p53ts 39C kill 10µM*, Epigenetic mod -2% and Peg3 imprint -51%.
COc1cc(OC)cc(-n2c3nc4ccccc4nc3c3c(=O)n(CC4CCCO4)cnc32)c1 (stereo not given) was read as Ub-GFP proteasome -4%, p53ts 32C kill 6%, HBB splice mod -3%[57.5 µM], p53ts 39C kill 5%, Epigenetic mod 3% and Peg3 imprint -4%.
Screening COc1ccc(-c2nnc3ccc(SCC(=O)Nc4nccs4)nn23)cc1OC returned p53ts 32C kill 34% and p53ts 39C kill 10%.
`CCc1ccc(C(=O)c2cn(CC(=O)Nc3cc(OC)cc(OC)c3)c3ccc(CC)cc3c2=O)cc1` gave p53ts 32C kill -5%, p53ts 39C kill 13µM* and Peg3 imprint -20%[10.9 µM].
For CCCc1cc(=O)[nH]c(SCc2cc(C(=O)OC)c(C)o2)n1 the results were Ub-GFP proteasome 8%, p53ts 32C kill 7%, HBB splice mod 1%, p53ts 39C kill 6%, Epigenetic mod 2% and Peg3 imprint -14%.
`O=c1cc(-c2ccccc2)nc2nc(CCc3ccccc3)[nH]n12` gave Ub-GFP proteasome 3%, p53ts 32C kill 13%, HBB splice mod 0%, p53ts 39C kill 8%, Epigenetic mod 2% and Peg3 imprint -9%.
`Cc1nn(C(C)(C)C)c(OC(=O)c2ccc3c(c2)OCO3)c1S(=O)(=O)c1ccccc1` gave Ub-GFP proteasome 8%, p53ts 32C kill -19%, HBB splice mod -1%, p53ts 39C kill 16µM*, Epigenetic mod 4% and Peg3 imprint 12%.
Screening Cc1ccc(NC(=O)c2ccc3c(=O)n4nc(Nc5ccccc5C)sc4nc3c2)cc1C returned p53ts 32C kill 13µM*, p53ts 39C kill 38% and Peg3 imprint 9%[10.9 µM].
Screening CC(C)(C)c1ccc(C(=O)/C=C2\NC(=O)CS2)cc1 returned Ub-GFP proteasome -4%, p53ts 32C kill 10µM*, HBB splice mod 0%[57.5 µM], p53ts 39C kill 7.9µM*, Epigenetic mod 1% and Peg3 imprint -57%.
Screening COC(=O)CSc1nnc(-c2ccco2)n1-c1ccc(C)cc1 returned Ub-GFP proteasome -1%, p53ts 32C kill 8%, p53ts 39C kill -1%, Epigenetic mod 2% and Peg3 imprint 1%.
For O=C(Nc1ccc(NC(=O)c2cc3ccccc3o2)cc1)c1ccccc1 the results were p53ts 32C kill -2%, p53ts 39C kill -2% and Peg3 imprint -13%[10.9 µM].
For c1ccc2c(c1)Cc1cc3ccccc3nc1-2 the results were p53ts 32C kill 7.9µM*, HBB splice mod 9%, p53ts 39C kill 13µM* and Peg3 imprint -89%.
